# HPGD inh: inhibitors of human 15-hydroxyprostaglandin dehydrogenase (HPGD); AID 894; purified HPGD, NADH fluorescence kinetic, PGE2 substrate; P15428; Potency, µM, actives largely listed as inhibitors; 150,000 compounds, 4.3% hits; active means well fitted inhibition curve with a large enough effect, not every such curve was filed as active; inconclusive means small, poorly fitted or top-dose-only effect, or another doubt; inactive means no such curve, though single readings can be large or run the other way
#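 NADH formation kinetics: reaction with 30 uM PGE2 and 1 mM NAD+ (final), 20 nM enzyme, Tris-HCl pH 8 with Tween 20, after 15 min compound preincubation at room temperature. Fluorescence change, last versus first of five reads.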
# 12-hLO inh: inhibitors of human 12-lipoxygenase (ALOX12) | P18054 | purified 12-hLO, xylenol orange hydroperoxide absorbance | Potency, µM (doses to about 57.1 µM), usual class: inhibitors | 150,000 compounds, 0.12% hits; further: nearly all actives have a fitted effect of over 55% in size
#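 Purified human 12hLO (150 nM final) was preincubated with compounds for 15 min at room temperature in 25 mM Hepes pH 7.0, 0.01% Triton X-100, then reacted with 40 uM arachidonic acid for 30 min. Hydroperoxide was detected with ferrous iron/xylenol orange.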
# aGal spleen mod: inhibits or activates alpha-galactosidase in human spleen homogenate; P06280; human spleen homogenate, 4MU-alpha-Gal fluorescence, 40 min; Potency, µM (titrated, usually from 80 µM), most hits filed as inhibitors; 240,000 compounds, 0.008% hits
# Target sequence (P06280 32-429 limits assumed): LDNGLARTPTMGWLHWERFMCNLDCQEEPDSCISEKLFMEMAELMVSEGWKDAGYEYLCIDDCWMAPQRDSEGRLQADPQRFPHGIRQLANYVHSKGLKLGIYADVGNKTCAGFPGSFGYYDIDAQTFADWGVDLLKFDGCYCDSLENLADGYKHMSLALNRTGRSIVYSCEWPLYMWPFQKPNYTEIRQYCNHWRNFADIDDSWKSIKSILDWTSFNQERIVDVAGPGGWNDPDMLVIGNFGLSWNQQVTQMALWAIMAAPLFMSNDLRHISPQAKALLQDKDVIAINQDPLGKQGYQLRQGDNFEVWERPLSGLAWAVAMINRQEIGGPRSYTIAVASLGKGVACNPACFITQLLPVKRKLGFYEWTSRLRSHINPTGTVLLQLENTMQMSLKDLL
#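 Human spleen homogenate (1 ug) was the enzyme source, with 4-methylumbelliferyl-alpha-D-galactopyranoside (1 mM final) in pH 5.0 citrate buffer with 0.01% Tween-20. Compounds were titrated; after 40 min at 37C, NaOH/glycine stop, 4-MU fluorescence read; AC50 from Hill fits.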
# ALDH1A1 inh: inhibitors of human aldehyde dehydrogenase 1A1. P00352. Purified ALDH1A1, NADH fluorescence, propionaldehyde substrate. Potency, µM (top dose mostly 75.3 µM), most hits filed as inhibitors. 220,000 compounds, 7.3% hits. AID 1030; active means well fitted inhibition curve with a large enough effect, not every such curve was filed as active; inconclusive means small, poorly fitted or top-dose-only effect, or another doubt; inactive means no such curve, though single readings can be large or run the other way
# GLA inh pH 4.5: blocks human alpha-galactosidase A at pH 4.5 | P06280 | activity change, negative = inhibition, % at 105 µM | AID 1467 | 230,000 tested, under 10 active | purified enzyme, 4-MU-alpha-Gal fluorescence, pH 4.5
# PNC assembly inh: perinucleolar compartment assembly inhibition; PC3M PTB-GFP, PNC prevalence imaging, 16 h; active compounds read low; activity change (PNC), negative = inhibition, % at 10 µM; 140,000 compounds, 3.1% hits; AID 2417;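 active means readout at or below -70, meaning at least 70% loss of cells showing the perinucleolar compartment, a nuclear body marking cancer cells; inconclusive means readout between -30 and a set limit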
#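 Compounds are pinned in duplicate onto adhered PC3M cells stably expressing GFP-tagged PTB and incubated 16 h at 37 C. Cells are then fixed, nuclei stained with Hoechst, and PNC-positive cells counted.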
# Hits are given with their value; 0 = inactive; ? = inconclusive; - = no result shown; [ ] = remark or other dose. Shown are actives, neighbours in structure and some others; about 10% of the full set was active somewhere. Unless noted, the call rests on the fitted dose curve; in most records, active means well fitted curve in the direction sought with a large enough effect; inconclusive means small, poorly fitted or top-dose-only effect, or another doubt; inactive means no such curve, though single readings can be large; an effect the other way counts as inactive or inconclusive.
SMILES,HPGD inh,12-hLO inh,aGal spleen mod,ALDH1A1 inh,GLA inh pH 4.5,PNC assembly inh
Cc1nn(-c2ccccc2)c(C)c1NC(=O)COc1ccc2ccccc2c1,-,0,0,0,0,0
Cc1ccc(NC(=O)CN2C(=O)S/C(=C\c3ccc(-c4cccc(C(=O)O)c4C)o3)C2=O)cc1,10µM,0,0,?,0,0
NC(=S)NCCC[C@@H](N)C(=O)O,-,0,-,-,-,-
COc1ccccc1CN(Cc1nc2ccccc2c(=O)[nH]1)C(=O)Nc1ccc(C)cc1,0,0,0,0,0,0
COc1cc(/C=N/Nc2nc(=O)[nH]nc2C)cc([N+](=O)[O-])c1O,-,-,0,-,0,-
COc1ccc2c(c1)C(=O)[C@@H](OC(=O)NCc1ccco1)[C@H](c1ccc(OC)c(Br)c1)O2,0,-,0,?,0,-
Cc1ccc(CNc2ccc(N3CCOCC3)cc2)s1,0,?,0,?,0,0
O=C(Nc1ccccn1)c1ccc2c(c1)S(=O)(=O)c1ccccc1C2=O,0,0,0,16µM,0,0
CC1CCC2C(=O)N3C(CCC(C)C3c3ccc(-c4ccco4)cc3)C(=O)N2C1c1ccc(-c2ccco2)cc1 (configuration not stated),-,-,0[17.5 µM],3.16µM,-,-
COc1ccc(NC(=O)CC2C(=O)N(C)C(=S)N2Cc2cccs2)cc1 (configuration not stated),0,0,0,0,0,0
Clc1ccc(-c2n[nH]c3c2CCC3)cc1Cl,18µM,0,0,?,0,0
CC1(C)OC(=O)C(=Cc2ccc[nH]2)C(=O)O1,-,-,0,16µM,0,-
O=c1c(Cc2c(F)cccc2Cl)c(O)ccn1Cc1ccc2c(c1)OCO2,-,-,0,7.9µM,0,-
Cc1n[nH]c(C)c1C(=O)CC1(O)C(=O)N(CCc2ccccc2)c2ccc(Br)cc21 (configuration not stated),0,0,0,?,0,0
O=C(CC1(O)C(=O)N(Cc2ccccc2)c2ccccc21)c1ccc2c(c1)OCO2 (configuration not stated),0,0,0,7.1µM,0,0
Cc1nc(CSc2n[nH]c(=O)n2-c2ccccc2)cs1,-,-,0,0,0,-
CC(Oc1ccc(Cl)cc1Cl)C(=O)NC1CCSC1=O (configuration not stated),14µM,0,0,0,0,0
COc1ccc(OC)c(NC(=O)CSc2nnc(CNc3ccc(F)cc3)o2)c1,0,0,0,0,0,0
CCOC(=O)c1sc2nc(CC(=O)OC)nc(N3CCN(c4ccc(OC)cc4)CC3)c2c1C,0,0,0,0.1µM,0,-100
O=C(/C=C/c1ccco1)NCC1CCCO1 (configuration not stated),?,0,0,22µM,0,0
Cc1cccc(NC(=O)c2sc(Cl)nc2-c2ccccc2)c1,0,0,0,0,0,?
O=Cc1[nH]c2ccccc2c1N(C(=O)CCl)c1ccc([N+](=O)[O-])cc1,-,-,0,7.94µM,0,-
Cc1ccccc1CSCCNC(=O)c1ccccc1,32µM,0,0,?,0,0
CCN(CC)CC1CCN(c2ncc3ncnc(Nc4ccc(F)c(Cl)c4)c3n2)CC1,0,0[0.00818 µM],0,0,0,-
O=C(Nc1ccc(-c2nnc3n2CCCCC3)cc1)c1ccco1,8.91µM,0,0,?,0,0
SMILES,HPGD inh,12-hLO inh,aGal spleen mod,ALDH1A1 inh,GLA inh pH 4.5,PNC assembly inh
CCCCOC(=O)/C(=C/c1cn(C)c2ccccc12)NC(=O)c1ccc(OC)cc1,0,0,0,0,0,-93.3
COc1cccc(C(=O)N2CCN(Cc3cn[nH]c3-c3ccc(F)cc3F)CC2)c1,-,-,0,?,0,-
N#Cc1cc2c([nH]c1=S)CCCC2,14µM,0,0,8.9µM,0,0
COc1ccc(NC(=O)CC2C(=O)N(c3cccc(OC)c3)C(=O)N2Cc2ccco2)cc1 (configuration not stated),-,-,0,15.8µM,0,-
CO[C@@H]1/C=C\O[C@@]2(C)Oc3c(C)c(O)c4c(c3C2=O)C(=N[C@H]2CC[C@H](O)O[C@@H]2C)C=C(NC(=O)/C(C)=C\C(=O)[C@@H]2C[C@@H]2[C@@H](O)[C@H](C)[C@@H](O)[C@H](C)[C@H](OC(C)=O)[C@@H]1C)C4=O,0,0[11.4 µM],-,0[13.5 µM],-,-
COc1ccccc1C(=O)NCCn1cc(SCC(=O)Nc2nnc(C)s2)c2ccccc21,0,0,0,0.316µM,0,?
Cc1nc2c(sc3nc4c(cc32)COC(C)(C)C4)c(=O)o1,0,0,0,28µM,0,0
O=C(N/C=C/c1ccco1)Nc1cccc(Cl)c1,-,-,0,0,0,-

# Compound activity as filed in PubChem.
